The assay has as its target Estrogen receptor (Homo sapiens) (UniProt P03372). The assay can be described thus: displacement of fluorescent estrogen from ERalpha – cell-based, Cos7 ERalpha-GFP, flow cytometry, primary screen (AID 1211).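 Note: 0% = DMSO vehicle wells and 100% = no E2-Alexa633 signal left.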 The settings on record: fluorescent ligand competition, stronger effect = higher value. (A flow cytometer gives signals particle by particle.)

The values that follow come from PubChem BioAssay AID1211 (NMMLSC, 2008).

Each structure is given as a SMILES string. Calls of active or inactive are those of the source. The rule behind the calls is not given here.

Estrogen receptor (Homo sapiens), sequence (P03372 whole entry, looked up): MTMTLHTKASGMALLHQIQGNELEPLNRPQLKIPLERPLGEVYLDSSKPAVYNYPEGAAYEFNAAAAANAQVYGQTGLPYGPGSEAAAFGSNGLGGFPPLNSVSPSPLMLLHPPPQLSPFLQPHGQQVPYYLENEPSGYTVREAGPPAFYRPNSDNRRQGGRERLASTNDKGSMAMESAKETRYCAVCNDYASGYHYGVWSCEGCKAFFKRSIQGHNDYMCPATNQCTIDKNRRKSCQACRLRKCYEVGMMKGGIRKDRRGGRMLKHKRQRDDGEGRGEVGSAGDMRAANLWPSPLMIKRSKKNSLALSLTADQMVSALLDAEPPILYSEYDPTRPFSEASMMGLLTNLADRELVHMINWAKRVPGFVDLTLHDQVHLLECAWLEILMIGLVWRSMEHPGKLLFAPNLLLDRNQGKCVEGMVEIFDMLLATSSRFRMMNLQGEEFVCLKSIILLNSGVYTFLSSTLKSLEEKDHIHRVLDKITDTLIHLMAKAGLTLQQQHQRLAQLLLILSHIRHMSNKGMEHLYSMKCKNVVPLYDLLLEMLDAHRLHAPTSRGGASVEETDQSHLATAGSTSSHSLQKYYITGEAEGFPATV

As to `Cc1ccc(Oc2cc(N3CCOCC3)nc(-c3ccccc3)n2)cc1`, the inhibition of ligand binding (at 10 µM) was 13% (active) and the inhibition of ligand binding (binding inhibition, at 0.1 µM) came to 66%.

Consider `O=C(O)c1ccc(NS(=O)(=O)c2ccc3c(c2)C2C=CCC2C(c2ccccc2F)N3)cc1` (stereo not drawn), for which the inhibition of ligand binding reads like this: (at 10 µM) 62% (inactive); (binding inhibition, at 0.1 µM) 5%.

For `O=Cc1ccc2oc3nc4n(c(=O)c3c(=O)c2c1)CCCS4`, the inhibition of ligand binding (at 10 µM) was 40% (inactive) and the inhibition of ligand binding (binding inhibition, at 0.1 µM) came to 15%.

For the molecule `CCN(c1ccccc1)S(=O)(=O)c1cc(C(=O)O)ccc1C`, the inhibition of ligand binding (at 10 µM) is 7% (inactive) and the inhibition of ligand binding (binding inhibition, at 0.1 µM) worked out at 20%.

`O=Cc1cn(-c2ccccc2)nc1-c1cc2c(ccc3ccccc32)oc1=O`: the inhibition of ligand binding (at 10 µM) was 40% (inactive) and the inhibition of ligand binding (binding inhibition, at 0.1 µM) was 55%.

On to `NC(=O)c1cccc2c1C(=O)N(C1CCCCC1)C2`, for which the inhibition of ligand binding by setting is: (at 10 µM) 26% (inactive); (binding inhibition, at 0.1 µM) 39%.

In the case of `C/C(N)=C(/C#N)C(=O)CSc1nnc(Nc2ccccc2C)s1`, the inhibition of ligand binding was 48% (inactive) (at 10 µM) and 18% (binding inhibition, at 0.1 µM).

As to `COc1ccc(-c2cn3c(C)c(C(=O)Nc4ccncc4)sc3n2)cc1`, the inhibition of ligand binding is 28% (inactive) (at 10 µM) and 3% (binding inhibition, at 0.1 µM).

`Cn1c(-c2ccc(N)cc2)nc2ccccc21`: the inhibition of ligand binding runs as follows: (at 10 µM) 23% (inactive); (binding inhibition, at 0.1 µM) 15%.

On to `O=C(O)c1cc(-c2ccco2)nc2ccc(Br)cc12`, for which the inhibition of ligand binding (at 10 µM) is 21% (inactive) and the inhibition of ligand binding (binding inhibition, at 0.1 µM) was determined as 39%.

For the molecule `CCc1ccc2[nH]c(=O)c(CN(Cc3ccc4c(c3)OCO4)C(=O)c3ccco3)cc2c1`, the inhibition of ligand binding is, setting by setting: (at 10 µM) 0% (inactive); (binding inhibition, at 0.1 µM) 62%.

Take `COC(=O)c1ccc(CC(=O)c2ccc(O)cc2O)o1`: the inhibition of ligand binding was 32% (inactive) (at 10 µM) and 9% (binding inhibition, at 0.1 µM).

As to `Cc1nc2sccn2c1-c1nc(-c2cc3ccccc3o2)cs1`, the inhibition of ligand binding reads like this: (at 10 µM) 4% (inactive); (binding inhibition, at 0.1 µM) 22%.

Turning to `CCN(CC)c1ccc2c(c1)oc(=O)c1c(Cl)cc(=O)oc12`, the inhibition of ligand binding reads like this: (at 10 µM) 23% (inactive); (binding inhibition, at 0.1 µM) 4%.
